A short description of experiment [1]: small molecules captured by biotinylated probe aFSTL3 – biochemical, small-molecule microarray, fluorescence 635/667, stem cell growth factor project, primary screen (AID 1064).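 Further: measures binding of the biotinylated anti-FSTL3 antibody to printed compounds.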 Conditions: higher = more signal.
A short description of experiment [2]: binders from COS7 lysate, DM2A8 probe, primary screen, torsin A project, cell lysate, small-molecule microarray, fluorescence 635/667 (AID 1065). The note with it: higher = more signal, COS7 lysate expressing mutant human TOR1A.
Experiment [3] is described as follows: small molecules captured by biotinylated probe aFGF2 – biochemical, small-molecule microarray, fluorescence 635/667, stem cell growth factor project, primary screen (AID 1067).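 Further: measures binding of biotinylated aFGF2 protein to printed compounds on slides; z-score merges feature fluorescence and signal-to-noise across triplicate slides.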 The note with it: higher = more signal.
Experiment [4] can be described thus: small molecules captured by biotinylated probe aFGF10 – biochemical, small-molecule microarray, fluorescence 635/667, stem cell growth factor project, primary screen (AID 1071).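 Further: score merges 667 nm spot intensity and signal to noise from triplicate slides.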 The note with it: higher = more signal.
Experiment [5] deals with Neurogenic locus notch homolog protein 2 (Homo sapiens) (UniProt Q04721). Put plainly: small molecules binding Notch2 protein – biochemical, small-molecule microarray, 635 nm fluorescence, stem cell growth factors, primary screen (AID 1073). The note with it: higher = more signal.
In experiment [6] the target is Pro-neuregulin-1, membrane-bound isoform (Homo sapiens) (UniProt Q02297). Put plainly: small molecules binding neuregulin-1 protein – biochemical, small-molecule microarray, fluorescence 635/667, psychiatric disease protein project, primary screen (AID 1075).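 Further: score combines 667 nm spot fluorescence with signal to noise.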 The note with it: NRG1 binding, 635 nm fluorescence, higher = more signal.
The subject of experiment [7] is Neuregulin-1 EGF-like domain. The experiment can be described thus: small molecules binding NRG1 EGF domain – biochemical, small-molecule microarray, 635 nm fluorescence, primary screen (AID 1081).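 Further: binding of the protein to compounds printed on small-molecule microarray slides.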 Conditions: higher = more signal.
Experiment [8] is described as follows: FRG1 expression reporter modulators in myotubes – cell-based, C2C12 myotubes, firefly/Renilla luciferase, luminescence, FRG1 inhibition for FSHD, primary screen (AID 1084). Conditions: FRG1 promoter luciferase, higher = more signal, called active from +8 up or from −8 down.
The nature of experiment [9]: small molecules captured by biotinylated probe aFST – biochemical, small-molecule microarray, fluorescence 635/667, stem cell growth factor project, primary screen (AID 1086).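 Further: score merges 667 nm fluorescence with signal-to-noise of each printed compound spot.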 Conditions: higher = more signal.
Experiment [10] can be described thus: binders of probe aHhip on microarray, primary screen, stem cell growth factor project, biochemical, small-molecule microarray, fluorescence 635/667 (AID 1087).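 Further: score merges spot fluorescence at 667nm with spot signal to noise ratio.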 Conditions: higher = more signal.
In experiment [11] the test system is PRMT1 (protein arginine N-methyltransferase 1). The experiment can be described thus: small molecules binding arginine methyltransferase PRMT1 – biochemical, small-molecule microarray, 635 nm fluorescence, primary screen (AID 1088).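 Further: binding of Prmt1 protein to compounds spotted on small-molecule microarray slides.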 The note with it: higher = more signal.
Experiment [12] can be described thus: growth effects on S. cerevisiae YJM789 – YJM789 clinical isolate, OD600, 24 h, basal, primary screen (AID 1089).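 Further: growth of clinical yeast isolate S. cerevisiae YJM 789 seeded 1000 cells per well; test concentration not given here.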 Conditions: higher = more signal, called active from +8 up or from −8 down.
A short description of experiment [13]: S. pombe growth modifiers, basal conditions – strain 972, OD600, 24 h, no modulator, primary screen (AID 1090).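 Further: basal condition with compound alone and no growth modifier present; test concentration not given here.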 Conditions: S. pombe 972 growth, higher = more signal, called active from +8 up or from −8 down.
Experiment [14] in a line: budding yeast growth modifiers under rapamycin – strain BY4716, OD600, 96 h, primary screen (AID 1091). Further: test concentration not given here. The note with it: S. cerevisiae BY4716 + rapamycin, higher = more signal, called active from +8 up or from −8 down.
The target in experiment [15] is Torsin-1A-interacting protein 2 (Homo sapiens) (UniProt Q8NFQ8). Put plainly: small molecules binding lysate-expressed LULL1 – cell lysate, human LULL1 lysate, 635/667 nm fluorescence, primary screen (AID 1092).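 Further: probe is lysate of COS7 cells overexpressing human LULL1; score merges per-feature 667 nm fluorescence with signal-to-noise.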 Conditions: small-molecule microarray, hLULL1 lysate binding, 635 nm fluorescence; higher = more signal.
A short description of experiment [16]: optical density change of DRC41 E. coli – strain DRC41, OD650, 24 h, E. coli filamentation project, primary screen (AID 1093).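 Further: MC1000 strain lacking acrAB efflux and sulA so SOS filamentation is blocked; test concentration not given here.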 Conditions: E. coli DRC41 growth, higher = more signal, called active from +8 up or from −8 down.
The nature of experiment [17]: probe aLefty2 binding to arrayed compounds – biochemical, biotinylated probe, 635/667 nm fluorescence, primary screen (AID 1094).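 Further: score merges spot fluorescence near 667 nm with spot signal-to-noise ratio.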 The note with it: small-molecule microarray, higher = more signal.
The subject of experiment [18] is Noggin (protein binding on small-molecule microarray). Put plainly: small molecules binding Noggin protein – biochemical, 635/667 nm fluorescence, primary screen (AID 1095).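 Further: score merges 667 nm feature fluorescence with signal to noise over triplicate slides.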 Conditions: 635 nm fluorescence, higher = more signal.
The target of experiment [19] is Neurogenic locus notch homolog protein 3 (Homo sapiens) (UniProt Q9UM47). The experiment can be described thus: small molecules binding NOTCH3 protein – biochemical, 635/667 nm fluorescence, primary screen (AID 1096). Conditions: small-molecule microarray, 635 nm fluorescence, higher = more signal.
Experiment [20] can be described thus: probe aEGFR binding to arrayed compounds – biochemical, biotinylated probe, 635/667 nm fluorescence, primary screen (AID 1097).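 Further: probe is a biotinylated anti-EGFR antibody binding compounds printed on slides; score combines fluorescence near 667 nm and signal to noise of each spot.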 The note with it: small-molecule microarray, higher = more signal.

Molecules are shown by their SMILES. Activity calls are given as the source filed them.

Neurogenic locus notch homolog protein 2 (Homo sapiens), sequence (Q04721 whole entry, looked up, canonical isoform): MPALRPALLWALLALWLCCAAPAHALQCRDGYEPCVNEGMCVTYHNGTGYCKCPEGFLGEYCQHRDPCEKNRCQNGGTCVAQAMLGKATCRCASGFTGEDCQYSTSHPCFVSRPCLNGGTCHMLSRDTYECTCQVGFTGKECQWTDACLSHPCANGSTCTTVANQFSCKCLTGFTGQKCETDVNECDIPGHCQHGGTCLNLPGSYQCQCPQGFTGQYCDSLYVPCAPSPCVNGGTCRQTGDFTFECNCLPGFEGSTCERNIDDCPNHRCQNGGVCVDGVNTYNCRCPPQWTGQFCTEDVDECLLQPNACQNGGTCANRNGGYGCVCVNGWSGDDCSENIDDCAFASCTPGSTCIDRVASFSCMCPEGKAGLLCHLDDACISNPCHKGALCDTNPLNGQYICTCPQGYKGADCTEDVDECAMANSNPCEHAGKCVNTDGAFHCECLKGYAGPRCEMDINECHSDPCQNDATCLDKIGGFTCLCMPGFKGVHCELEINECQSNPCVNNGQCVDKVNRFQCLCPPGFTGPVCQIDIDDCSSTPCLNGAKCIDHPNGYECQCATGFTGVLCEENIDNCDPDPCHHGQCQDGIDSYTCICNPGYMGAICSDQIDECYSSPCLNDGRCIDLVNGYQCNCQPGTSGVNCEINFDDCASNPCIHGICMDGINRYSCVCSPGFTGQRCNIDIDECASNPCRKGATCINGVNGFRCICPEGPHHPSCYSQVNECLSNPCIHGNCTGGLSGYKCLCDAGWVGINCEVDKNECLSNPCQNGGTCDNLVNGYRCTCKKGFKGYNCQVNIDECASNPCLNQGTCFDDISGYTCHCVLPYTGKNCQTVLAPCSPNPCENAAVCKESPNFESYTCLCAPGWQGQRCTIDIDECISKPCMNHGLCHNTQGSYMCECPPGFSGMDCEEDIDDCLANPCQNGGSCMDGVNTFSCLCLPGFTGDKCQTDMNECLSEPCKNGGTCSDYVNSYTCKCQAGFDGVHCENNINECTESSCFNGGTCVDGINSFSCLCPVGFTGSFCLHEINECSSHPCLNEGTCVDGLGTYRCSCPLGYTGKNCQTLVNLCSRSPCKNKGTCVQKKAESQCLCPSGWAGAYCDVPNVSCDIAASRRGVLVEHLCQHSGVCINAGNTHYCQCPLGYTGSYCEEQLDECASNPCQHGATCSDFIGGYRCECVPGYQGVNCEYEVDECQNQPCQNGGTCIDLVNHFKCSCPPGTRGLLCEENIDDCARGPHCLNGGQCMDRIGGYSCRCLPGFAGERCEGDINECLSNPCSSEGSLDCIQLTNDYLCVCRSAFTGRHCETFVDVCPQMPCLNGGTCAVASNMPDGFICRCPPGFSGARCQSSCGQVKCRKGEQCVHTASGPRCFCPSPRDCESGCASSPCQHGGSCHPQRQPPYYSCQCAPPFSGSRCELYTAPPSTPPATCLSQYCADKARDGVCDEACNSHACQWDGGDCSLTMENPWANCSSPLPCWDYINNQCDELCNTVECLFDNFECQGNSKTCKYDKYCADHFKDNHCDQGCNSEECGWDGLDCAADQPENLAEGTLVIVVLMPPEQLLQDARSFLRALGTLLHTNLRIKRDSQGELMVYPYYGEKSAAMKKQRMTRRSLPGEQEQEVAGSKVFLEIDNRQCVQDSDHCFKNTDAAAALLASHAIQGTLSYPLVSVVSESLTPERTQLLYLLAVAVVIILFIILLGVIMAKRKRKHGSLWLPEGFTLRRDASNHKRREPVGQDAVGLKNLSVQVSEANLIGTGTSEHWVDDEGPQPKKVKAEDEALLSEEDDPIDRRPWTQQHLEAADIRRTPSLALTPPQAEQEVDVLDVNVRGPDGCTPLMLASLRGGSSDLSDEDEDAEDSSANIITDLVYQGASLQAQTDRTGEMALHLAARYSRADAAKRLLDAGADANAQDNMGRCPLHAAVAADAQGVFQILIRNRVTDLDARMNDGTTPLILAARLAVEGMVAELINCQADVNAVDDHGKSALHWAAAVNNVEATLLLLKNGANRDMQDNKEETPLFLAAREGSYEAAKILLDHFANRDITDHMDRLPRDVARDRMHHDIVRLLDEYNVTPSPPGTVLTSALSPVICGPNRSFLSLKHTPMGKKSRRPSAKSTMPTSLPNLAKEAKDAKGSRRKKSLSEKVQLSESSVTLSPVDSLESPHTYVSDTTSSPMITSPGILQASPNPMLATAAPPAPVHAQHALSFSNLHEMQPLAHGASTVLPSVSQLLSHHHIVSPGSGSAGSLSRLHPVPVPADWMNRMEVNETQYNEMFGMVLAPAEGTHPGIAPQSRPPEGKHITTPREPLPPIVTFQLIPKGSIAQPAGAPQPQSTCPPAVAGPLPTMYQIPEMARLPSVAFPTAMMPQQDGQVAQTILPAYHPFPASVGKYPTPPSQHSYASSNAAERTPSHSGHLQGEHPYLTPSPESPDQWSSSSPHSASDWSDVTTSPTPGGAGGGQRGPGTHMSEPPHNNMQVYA
Torsin-1A-interacting protein 2 (Homo sapiens), sequence (Q8NFQ8 whole entry, looked up): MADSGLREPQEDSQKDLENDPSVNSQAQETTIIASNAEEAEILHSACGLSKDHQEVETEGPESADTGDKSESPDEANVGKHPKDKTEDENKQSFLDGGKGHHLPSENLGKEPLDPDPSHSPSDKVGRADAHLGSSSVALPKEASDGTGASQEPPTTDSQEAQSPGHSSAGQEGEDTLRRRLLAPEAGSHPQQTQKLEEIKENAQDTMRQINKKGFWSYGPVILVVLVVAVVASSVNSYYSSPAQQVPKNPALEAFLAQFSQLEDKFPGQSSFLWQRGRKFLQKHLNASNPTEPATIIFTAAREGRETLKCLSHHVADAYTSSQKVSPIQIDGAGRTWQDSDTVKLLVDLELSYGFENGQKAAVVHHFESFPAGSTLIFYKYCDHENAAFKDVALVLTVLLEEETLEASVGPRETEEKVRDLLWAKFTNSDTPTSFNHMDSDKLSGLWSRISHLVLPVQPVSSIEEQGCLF
Pro-neuregulin-1, membrane-bound isoform (Homo sapiens), sequence (Q02297 whole entry, looked up, the tested form may be a part, canonical isoform): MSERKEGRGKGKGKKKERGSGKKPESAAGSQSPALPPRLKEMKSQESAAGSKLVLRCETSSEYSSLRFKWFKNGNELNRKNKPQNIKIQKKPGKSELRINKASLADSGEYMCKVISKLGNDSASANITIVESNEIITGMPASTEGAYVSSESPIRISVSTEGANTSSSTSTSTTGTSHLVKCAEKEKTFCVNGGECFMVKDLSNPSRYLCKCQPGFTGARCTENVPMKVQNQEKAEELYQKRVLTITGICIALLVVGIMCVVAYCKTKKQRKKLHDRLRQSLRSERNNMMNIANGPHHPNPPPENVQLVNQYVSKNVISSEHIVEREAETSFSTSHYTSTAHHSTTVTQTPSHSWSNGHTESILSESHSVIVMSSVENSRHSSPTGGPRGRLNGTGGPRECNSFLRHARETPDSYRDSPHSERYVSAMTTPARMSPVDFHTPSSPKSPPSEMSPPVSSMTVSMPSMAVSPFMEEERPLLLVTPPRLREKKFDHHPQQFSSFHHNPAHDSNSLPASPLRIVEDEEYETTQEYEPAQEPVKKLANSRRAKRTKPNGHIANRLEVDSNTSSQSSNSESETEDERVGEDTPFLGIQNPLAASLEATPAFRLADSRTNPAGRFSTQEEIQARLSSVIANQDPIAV

Consider `COc1cccc(C)c1NC(=O)O[C@H]1[C@H](OC(=O)Nc2ccccc2)[C@@H](OC(=O)Nc2ccccc2)[C@@H](OC)O[C@@H]1CO`, for which the composite z-score is -0.0439 in experiment [1]; 0.639 in [2]; 0.0811 in experiment [3]; 1.06 in experiment [4]; 1.48 in [5]; 1.81 in [6]. Besides, the composite z-score in [7] was determined as 1.46; in [9], 0.837; in experiment [10], 0.149; in [11], 1.56; in experiment [15], 3.36; in experiment [17], 0.0321. For the same compound, the composite z-score in experiment [18] was 0.902; in experiment [19] it was 1.12; in [20], 0.0182. The z-score in experiment [8] is 0.91 (inactive); in experiment [12] it was 1.52 (inactive); in [13], 0.176 (inactive); in experiment [14], 4.1 (inactive); in experiment [16], -0.93 (inactive).

On to `CCCC1(C(=O)OC)C=C2C(=C(C(C)C)C(=O)C2C)CN1` (stereo not given), for which the composite z-score in experiment [1] was 0.578; in [2] it was -0.241; in [3], -0.133; in experiment [4] it was -0.397; in experiment [5], -0.052; in experiment [6] it was 0.688. For the same compound, the composite z-score was -0.15 in experiment [7]; -0.0967 in experiment [9]; -0.0645 in [10]; -1.32 in experiment [11]; 0.268 in experiment [15]; 0.115 in [17]. The composite z-score in [18] was -0.797; in experiment [19], -0.493; in experiment [20], -0.146. The z-score in experiment [8] was 1.89 (inactive); in experiment [12] it was 0.128 (inactive); in experiment [13], 0.0695 (inactive); in experiment [14] it was 0.767 (inactive); in [16], -1.24 (inactive).

With `CCCCCN1CC=CC23O[C@@H]4/C=C\CCCOC(=O)C4[C@H]2C(=O)N(CCCCCO)[C@@H]3C1=O` (stereo not given in full), the composite z-score in experiment [1] was 0.239; in [2], -0.291; in experiment [3], -0.103; in experiment [4], -0.501; in [5] it was -0.581; in [6], -0.315. Also, the composite z-score in experiment [7] was -0.786; in [9] it was -0.841; in experiment [10], -0.164; in experiment [11] it was -0.409; in experiment [15], -2.15; in experiment [17], -0.159. Further, the figures for the composite z-score in experiment [18], in [19] and in experiment [20] were -0.636, -0.0581 and -0.175, respectively. The z-score was -0.225 (inactive) in [8]; -0.557 (inactive) in experiment [12]; -0.383 (inactive) in experiment [13]; -1.39 (inactive) in experiment [14]; 1.62 (inactive) in [16].

Take `CC(=O)NCCCC[C@@H]1NC(=O)[C@H]2C[C@@H](C(=O)O)[C@@H](c3cccc(OCCO)c3)N2C1=O`: the composite z-score is -0.318 in experiment [1]; 1.1 in [2]; 0.0761 in experiment [3]; 0.841 in experiment [4]; 1.15 in [5]; 1.14 in experiment [6]. Moreover, the composite z-score in experiment [7] was 1.18; in [9] it was 0.491; in [10] it was -0.0862; in experiment [11], 1.54; in experiment [15] it was 2.49; in [17] it was 0.122. In addition, the composite z-score in experiment [18] came out at 1.58; in experiment [19], 1.11; in [20] it was 0.189. The z-score in experiment [8] was 0.618 (inactive); in experiment [12] it was 0.341 (inactive); in experiment [13], -0.198 (inactive); in [14] it was -0.453 (inactive); in experiment [16] it was -0.147 (inactive).

Take `C=CCN1C(=O)[C@@]2(O[C@@H](CCO)[C@H]([Si](C)(C)c3ccc(OC)cc3)[C@H]2C)c2cc(N3CCCCC3=O)ccc21`: the composite z-score was -0.217 in experiment [1]; 0.504 in experiment [2]; -0.0415 in experiment [3]; 0.268 in experiment [4]; 0.704 in [5]; 1.12 in experiment [6]. In addition, the composite z-score in experiment [7] was 1.14; in experiment [9] it was 0.2; in experiment [10] it was 0.0373; in experiment [11] it was 1.55; in experiment [15], 2.24; in experiment [17], -0.157. The composite z-score is 1.19 in [18], 0.868 in experiment [19] and -0.0662 in [20]. In addition, the z-score in experiment [8] was -1.11 (inactive); in experiment [12] it was 0.451 (inactive); in [13], 0.215 (inactive); in experiment [14], 1.81 (inactive); in [16], 0.649 (inactive).

The values above are taken from PubChem BioAssay.
